Hits are enriched below; roughly 4.3% of the tested compounds scored in any of these assays.
NadD inh: blocks S. aureus nicotinate mononucleotide adenylyltransferase; purified NadD enzyme, colorimetric absorbance read-out; AID 602399; inhibition, % at 20 µM; 360,000 compounds, 0.78% hits; in the data active means inhibition above about 26%
NR3A LBD binder: modulates the human NR3A ligand-binding domain; 340,000 compounds, 2.5% hits; NR3A LBD differential scanning fluorimetry, Tm shift; 0% = protein alone, 100% = glycine-bound protein; Tm shift relative to glycine control, % at 25 µM;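 active means melting temperature shift of at least 10% of the positive control shift, at one fixed dose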
rCAG binder: binds r(CAG) RNA repeats. AID 651821. r(CAG) RNA repeat, TO-PRO-1 dye displacement fluorescence. inhibition, % at 3 µM. 370,000 compounds, 1.3% hits;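 active means inhibition above the plate cutoff, the mean of all test compounds on that plate plus 3 SD, cut at about 35% in these data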;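 further: higher means more dye released from RNA so lower well fluorescence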
FAS-TE inh: FAS thioesterase (human) inhibition. P49327. recombinant FAS-TE, OMFH fluorogenic substrate, fluorescence endpoint. inhibition, % at 15 µM. 360,000 compounds, 0.67% hits;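 active means compounds whose normalised, plate-corrected inhibition of enzyme fluorescence in the single-dose primary screen is 50% or more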
Numbers stand for hits; ! = repeats disagree.

Screening Nc1nnc(SCC(=O)c2ccccc2)s1 returned NadD inh inactive, NR3A LBD binder inactive, rCAG binder inactive and FAS-TE inh inactive.
For COc1ccc2c(c1)CN1CN(C3CCCC3)S(=O)(=O)CC21 (centres undefined) the results were rCAG binder inactive.
O=C(N/N=C/C(Br)=C\c1ccccc1)c1ccc2nc[nH]c2c1 was read as NadD inh inactive, NR3A LBD binder 15, rCAG binder inactive and FAS-TE inh inactive.
For COC(=O)c1ccc(N2CCCCC2)c(NS(=O)(=O)c2ccc(C)cc2)c1 the results were NadD inh inactive, NR3A LBD binder inactive, rCAG binder inactive and FAS-TE inh inactive.
NC(=O)c1ncn([C@@H]2O[C@H](CNCc3ccccc3C#Cc3ccccc3)[C@@H](O)[C@H]2O)n1 was read as NadD inh inactive, NR3A LBD binder 11, rCAG binder inactive and FAS-TE inh inactive.
C[C@@H]1CN([C@@H](C)CO)C(=O)Cc2cc(NC(=O)Nc3cccc4ccccc34)ccc2O[C@@H]1CN(C)S(C)(=O)=O was read as NadD inh inactive, NR3A LBD binder inactive, rCAG binder inactive and FAS-TE inh inactive.
Screening Cc1ccc(S(=O)(=O)Nc2nc3ccccc3s2)cc1 returned NadD inh inactive, NR3A LBD binder inactive, rCAG binder inactive and FAS-TE inh inactive.
`CC(C)c1nnc(NC(=O)CCC(=O)NC2CCCc3ccccc32)s1` (centres undefined) gave NadD inh inactive, NR3A LBD binder 11.1, rCAG binder inactive and FAS-TE inh inactive.
`C=CCN(CC#Cc1ccccc1)CC=C` gave rCAG binder inactive.
Screening O=C(NN=C1CCN(Cc2ccccc2)CC1)c1ccccc1O returned NadD inh inactive, NR3A LBD binder inactive, rCAG binder inactive and FAS-TE inh inactive.
`CN[C@H]1C[C@H]2c3cc(-c4ccccc4C)ccc3CCN2C[C@H]1[C@H](C)O` gave rCAG binder inactive.
Cc1ccccc1CN1CCN(C(=O)[C@H]2O[C@@H](n3cnc(C(N)=O)n3)[C@H](O)[C@@H]2O)CC1 was read as rCAG binder inactive.
`COc1ccc(CCNC(=O)CSc2nnc(Cn3c(=O)sc4ccccc43)n2C)cc1OC` gave NadD inh inactive, NR3A LBD binder 11.1 and FAS-TE inh inactive.
Screening Cn1cc(C2(C)CCOc3ccccc32)c2ccccc21 (centres undefined) returned rCAG binder inactive.
CCOc1ccc2ncc(S(=O)(=O)c3ccccc3)c(N3CCC4(CC3)OCCO4)c2c1 was read as rCAG binder inactive.
C#CCNC(=O)C[C@@H]1C(=O)N(CCc2ccc(Cl)cc2)/C2=C/CCCCC[C@@]21C(=O)OCC was read as rCAG binder inactive.
Screening O=C(Nc1ccc(C(=O)NN2C(=O)c3ccccc3C2=O)cc1)c1ccccc1 returned NadD inh inactive, NR3A LBD binder 23.6, rCAG binder inactive and FAS-TE inh inactive.
`CCOc1ccc(C(=O)Nc2cccc([N+](=O)[O-])c2)cc1Br` gave NadD inh inactive, NR3A LBD binder 27, rCAG binder inactive and FAS-TE inh inactive.
`Cc1ccccc1-c1nnc(SCc2ccc(F)cc2)o1` gave NadD inh inactive, NR3A LBD binder 13.0, rCAG binder inactive and FAS-TE inh inactive.
For COC(=O)c1cc2c(c3c4ccccc4n(S(=O)(=O)c4cccc(C)c4)c13)C(=O)N(Cc1ccc(N(C)C)cc1)C2 the results were rCAG binder inactive.
COc1cc(C(=O)NCc2ccc(C)cc2)ccc1OC(F)F was read as NadD inh inactive, NR3A LBD binder 11.5, rCAG binder inactive and FAS-TE inh inactive.
For CCOC(=O)c1ccc(NC(=S)NCc2ccccc2)cc1 the results were NadD inh inactive, NR3A LBD binder inactive, rCAG binder inactive and FAS-TE inh inactive.
`CCSc1nnc(NC(=O)c2c(-c3ccccc3Cl)noc2C)s1` gave NadD inh inactive, NR3A LBD binder inactive, rCAG binder inactive and FAS-TE inh inactive.
`COc1ccc2[nH]c(=O)c(CN(C3CCCCC3)C(c3nnnn3Cc3ccco3)C(C)C)cc2c1` (centres undefined) gave NadD inh 59, NR3A LBD binder inactive and FAS-TE inh inactive.
Screening O=C(N/N=C/c1cccs1)c1cc(-c2ccc3ccccc3c2)n[nH]1 returned NadD inh inactive, NR3A LBD binder 13, rCAG binder inactive and FAS-TE inh inactive.
For CC(C)C(C(=O)O)N1C(=O)/C(=C/C=C/c2ccco2)SC1=S (centres undefined) the results were NadD inh 45.8, NR3A LBD binder inactive and FAS-TE inh inactive.
For CC(=O)Nc1cccc(NC(=O)c2cccc(-c3ccc(O)cc3)c2)c1 the results were NadD inh inactive, NR3A LBD binder 10.1, rCAG binder inactive and FAS-TE inh inactive.
Screening O=C(Nn1c(O)c(C=C2N=c3ccccc3=N2)sc1=S)c1ccc(Cl)cc1 returned NadD inh inactive, NR3A LBD binder 32, rCAG binder inactive and FAS-TE inh inactive.
For COc1ccc(/C=C2\SC(=O)N(CC(=O)Nc3ccccc3O)C2=O)cc1OC the results were NadD inh inactive, NR3A LBD binder inactive, rCAG binder inactive and FAS-TE inh inactive.
Screening O=C(NC(NC(=S)Nc1ccccc1Cl)C(Cl)(Cl)Cl)c1cccc(Cl)c1 (centres undefined) returned NadD inh inactive, NR3A LBD binder 12.6, rCAG binder inactive and FAS-TE inh inactive.
Screening CC1(C)S[C@@H]2[C@H](NC(=O)[C@H](N)c3ccccc3)C(=O)N2[C@H]1C(=O)O returned NadD inh inactive, NR3A LBD binder inactive, rCAG binder 57.8! and FAS-TE inh inactive.
`Cc1ccc(OCc2nnc(SCCN3CCOCC3)n2C)cc1` gave NadD inh inactive, NR3A LBD binder inactive, rCAG binder inactive and FAS-TE inh inactive.
C[C@@H]1CN([C@@H](C)CO)C(=O)CCCn2cc(nn2)CO[C@H]1CN(C)C(=O)Nc1ccc(C(C)(C)C)cc1 was read as rCAG binder inactive.
`COC(=O)C1=C(C)N(C)C(=NCc2ccccc2C(F)(F)F)NC1c1cccc(F)c1` (centres undefined) gave rCAG binder inactive.
Screening O=C(COc1ccc2ccccc2c1Br)Nc1ccncc1 returned NadD inh inactive, NR3A LBD binder 14, rCAG binder inactive and FAS-TE inh inactive.
For CCOc1ccc(NC(=O)NNC(=O)c2cc3ccccc3cc2O)cc1 the results were NadD inh inactive, NR3A LBD binder inactive, rCAG binder inactive and FAS-TE inh inactive.
`Cc1ccc(-c2cc(C#N)c(=O)n(Cc3c(Cl)cccc3Cl)c2)cc1` gave NadD inh inactive, NR3A LBD binder inactive, rCAG binder inactive and FAS-TE inh inactive.
COc1cc(NC(=O)c2cnc(N)s2)cc(C(=O)Nc2cccc(C(F)(F)F)c2)c1 was read as NadD inh inactive, NR3A LBD binder 37, rCAG binder inactive and FAS-TE inh inactive.
O=C(c1ccc(S(=O)(=O)c2ccccc2Cl)c([N+](=O)[O-])c1)N1CCCCCC1 was read as NadD inh inactive, NR3A LBD binder 12, rCAG binder inactive and FAS-TE inh inactive.
For N/C(=N\OC(=O)c1cccc(Br)c1)c1ccccc1 the results were NadD inh inactive, NR3A LBD binder 10, rCAG binder inactive and FAS-TE inh inactive.
O=C(COc1ccc2c(-c3ccccc3)cc(=O)oc2c1)N[C@H](Cc1c[nH]c2ccccc12)C(=O)O was read as NadD inh inactive, NR3A LBD binder inactive, rCAG binder 40 and FAS-TE inh inactive.
